# Source: the supplement of paper PMC10941209
# Test system: HFF
# Assay: cell viability relative to DMSO control; higher = less cytotoxic
# Conditions: 1 µM; 72 h
# Procedure: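 Single-dose cytotoxicity screen of the MMV Pandemic Response Box at 1 uM on human foreskin fibroblasts (HFF), 72 h at 37 C. Viability measured by MTT (OD 550 nm) and normalised to the DMSO control (% survival).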
row,SMILES,cell viability [%]
1,CCn1cc(C(=O)O)c(=O)c2cc(F)c(N3CCNC(C)C3)c(F)c21 (configuration not stated),71.2
2,Cc1nc(Nc2ccc(F)cc2)nc(N2CCc3ccccc3C2C)c1C (configuration not stated),65.9
3,O=S(=O)(Nc1cccc2cccnc12)c1ccccc1,64.1
4,C=C(C)n1c(=O)n(Cc2ccccc2C)c2ccccc21,63
5,Nc1nc(=O)c(Br)c(-c2ccccc2)[nH]1,64.9
6,O=C1CCC(N2C(=O)c3ccccc3C2=O)C(=O)N1 (configuration not stated),59
7,COc1c(F)c(F)cc2c(=O)c(C(=O)O)cn(C3CC3)c12,69.4
8,CCc1cc(Nc2cc(=O)n(CCN3CCN(C(=O)c4ccccc4)CC3)c(=O)[nH]2)ccc1C,68.7
9,C=CCc1cc(Cc2cnc(N)nc2N)cc(OC)c1O,72.9
10,O=C(/C(=C/c1ccc(Cl)cc1Cl)n1ccnc1)c1ccc(Cl)cc1,74.8
11,O=S(=O)(NCB(O)O)c1cc2c(Cl)ccc(Cl)c2s1,68
12,O=C(c1ccc(F)cc1)N1CCN2C(=O)c3ccccc3C12c1ccccc1 (configuration not stated),63.3
13,NC(=O)c1cnc2ccc(S(=O)(=O)c3ccccc3)cc2c1Nc1ccc(O)cc1,59.5
14,COc1cc(C(C(=O)NC2CCCCC2)N(C(=O)Cc2c[nH]c3ccccc23)c2ccc(C(C)C)cc2)cc(OC)c1OC (configuration not stated),66.3
15,O=C(Nc1ccc(N2CCN(C(=O)c3ccccc3)CC2)cc1)c1ccc2c(c1)OCO2,60.1
16,CCN(CC)CCn1c(=N)n(CC(O)COc2ccc(Cl)cc2Cl)c2ccccc21 (configuration not stated),60.7
17,O=S(=O)(Nc1ccccc1)c1ccc(NC(=S)Nc2ccccc2)cc1,66.2
18,C[C@H](Cn1cnc2c(N)ncnc21)OCP(=O)(O)O,58.1
19,CCc1cc(O)c(Oc2cccnc2N)cc1F,65.5

row,SMILES,cell viability [%]
1,Cc1cc(CCCOc2c(C)cc(-c3noc(C(F)(F)F)n3)cc2C)on1,65.5
2,C[C@H](NC(=O)C(=O)Nc1ccccc1C(C)(C)C)C(=O)N[C@@H](CC(=O)O)C(=O)COc1c(F)c(F)cc(F)c1F,55.9
3,O=C(N[C@H](Cc1cccc2ccccc12)C(=O)NCCc1c[nH]cn1)C1Cc2ccccc2C1,62.3
4,CC(C)N(c1cc(-c2ccccc2)sc1C(=O)O)C(=O)[C@H]1CC[C@H](C)CC1,67.5
5,OCCCCn1cnc2c(O)nc(NCc3ccc(Cl)c(Cl)c3)nc21,62.2
6,CC(Cc1ccccc1)C(=O)Nc1ccc(Cl)cc1C(=O)O (configuration not stated),65
7,Cc1cc(O)c2c(c1)C(=O)c1c(I)c(O)c(I)c(O)c1C2=O,71.9
8,Clc1cc2nc(C3CCNCC3)n(Cc3ccc(CNCCc4c[nH]cn4)cc3)c2cc1Cl,65.3
9,COc1c(NC(=O)[C@H]2CC[C@@H](COc3ccc([N+](=O)[O-])cc3)CC2)c(F)cc2c(=O)c(C(=O)O)cn(C3CC3)c12,62.8
10,CCCCc1ccc(S(=O)(=O)Nc2cc(C)on2)cc1,63.3
11,Cc1[nH]c2ccccc2c1CC(=O)N[C@@H](Cc1ccccc1)C(=O)N(C)c1ccccc1,69.6
12,N#Cc1cc([N+](=O)[O-])ccc1Oc1ccccc1Cl,72.5
13,O=[N+]([O-])c1cn2c(n1)OC[C@@H](OCc1ccc(OC(F)(F)F)cc1)C2,64.4
14,O=C(NCCN1CCCCC1)c1cccc(C(F)(F)F)c1,70.6
15,CCC(C)(C)c1ccc(CC(C)CN2C[C@@H](C)O[C@@H](C)C2)cc1 (some centres not stated),65
16,CC(C)Nc1ncnc2c1cnn2-c1ccc(Cl)cc1,71.9
17,CC(N)C12CC3CC(CC(C3)C1)C2 (configuration not stated),63.2
18,O=C1[C@H](CC[C@H](O)c2ccc(F)cc2)[C@@H](c2ccc(O)cc2)N1c1ccc(F)cc1,73
